From PubChem BioAssay (NCI)
The panel holds about 79,000 compounds, 15% with a hit somewhere; the sample as a whole holds those more often. A number with no mark means an inactive call. Active and inactive are the calls of the source. Cut-off read from the data, not from the text of the source: active = growth inhibition above about 70%; inactive = the rest.

Assay: NCI Yeast Anticancer Drug Screen. Data for the sgs1 mgt1 strain (AID 161);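 note: 0% = growth of cultures given vehicle only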
Conditions: S. cerevisiae sgs1 mgt1 strain, at 50.0 µM, stronger effect = higher value
Outline: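 Read-out: growth inhibition vs vehicle controls. Cells: mutant yeast strain deficient in DNA damage repair.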

SMILES	growth inhibition [%]
Cc1cccc2c(N)c3cccc(C(=O)NCC[N+](C)(C)[O-])c3nc12	11.1
OCCCCCCOc1ccc(-c2cc(-c3ccccn3)nc(-c3ccccn3)c2)cc1	68.9
CCN(CC(=O)NC(=O)c1ccccc1)c1ccccc1	-4.75
COc1ccc(OC)c(NC(=O)CCC/C(CC(=O)c2ccc(O)c(OC)c2)=N\Nc2ccc([N+](=O)[O-])cc2)c1	-38.5
COc1ccccc1N=Nc1c(C)nc(N)nc1-c1ccccc1	25.9
CCOC(=O)CCC(NC(=O)C(N)c1ccc([N+](=O)[O-])cc1)C(=O)NC(CCC(=O)OCC)C(=O)OCC (centres undefined)	1.2
Cc1c(C)n(COCCO)c2ncnc(N)c12	-23.6
CC1CN=C(N(Cc2ccc(F)cc2)C(=O)Nc2ccc(Cl)cc2)S1 (centres undefined)	-41.5
O=C1C=C2CCCCCCCCC(C1)C2 (centres undefined)	-5.45

Assay: NCI Yeast Anticancer Drug Screen. Data for the cln2 rad14 strain (AID 165);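 note: 0% = growth equal to vehicle treated cultures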
Conditions: S. cerevisiae cln2 rad14 strain, at 50.0 µM, stronger effect = higher value
Outline: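 Growth of compound-exposed yeast (cln2 rad14 genotype) measured and expressed as inhibition relative to vehicle.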

SMILES	growth inhibition
C=C(c1ccc(OC)cc1)c1cc(C(C)(C)C)c(O)c(C(C)(C)C)c1	51.8%
C=C(C)COC(=O)COc1ccc(Cl)cc1	0.45%
O=C(NCc1ccc(Cl)c(Cl)c1)Nc1ccccc1F	9.65%
CN(C)CCC(C(=O)C(C)(C)C)c1ccccn1 (centres undefined)	-19.4%
C=Cc1c(C)c(C)c(C=C)c(C)c1C	4.75%
N#CCN1CCOCCOCCN(CC#N)CCOCCOCC1	19.7%
C=C[C@@H]1C(CO)=CCC2[C@H]1CCC1C(C)(C)C(=O)CC[C@]21C (some centres undefined)	2.7%
Cc1ccc(/C=C2\N=C(N3CCCC(CO)C3)NC2=O)cc1 (centres undefined)	-1.15%
CC1CC(C)OC(c2ccccc2)O1 (centres undefined)	-20.1%
COc1ccc(OC)c(C(=O)C=C(C(F)(F)F)C(F)(F)F)c1	-41.6%
COc1ccc(Cc2c(O)ccc3ccccc23)cc1	95.8% (active)
ClSC(c1ccccc1)(c1ccccc1)c1ccccc1	10.6%
CCCCCCCCCCCCCC(=O)OCC1OC(n2cc(F)c(=O)[nH]c2=O)C(N)C(OC(=O)CCCCCCCCCCCCC)C1O (centres undefined)	35.3%
CCN(CC)C(=O)C1CCN(CCC(=O)Nc2ccccc2)CC1	-16.1%
CC1=C(C(=O)O)CCc2ccccc21	13.7%
O=C(c1ccccc1CO)N1CCCCC1	-69%
N#CNC(=NCCO)NCCO	11.3%
CC1CCC(C(C)C)C(OC2(c3ccccc3)OC(=O)c3ccccc32)C1 (centres undefined)	8.55%
COc1ccccc1-n1c(O)c(N=Nc2ccc(Cl)cc2)c(=O)n(-c2ccc(I)cc2)c1=S	-9%
COC(=O)/C(=N/Nc1cccc(Cl)c1)C(C(=O)C(=O)Nc1cccc(Cl)c1C)c1nc2ccccc2nc1C (centres undefined)	39.3%

SMILES	growth inhibition
C=C(C)COc1ccc(-c2ccccc2)cc1	-4.95%
COc1ccc(NC(=O)CC(=O)N/N=C/c2ccc(N(CCC#N)S(=O)(=O)c3ccccc3)cc2)cc1	8.15%
CNC(=O)/C(=C\c1ccccc1)NC(C)=O	-54.7%
CCOC(=O)NN(C(=O)OCC)C(C(=O)C1CCCCC1)N(NC(=O)OCC)C(=O)OCC	11.2%
c1ccc(CCc2cccnc2)nc1	50%
O=C(c1cccc(F)c1)c1ccccc1Cc1ccccc1	19.4%
Cc1cccc(C)c1NC(=O)/C(=N/NC(N)=S)C(C)C(=O)c1ccc(Cl)cc1 (centres undefined)	13.3%
Cn1c2ccccc2c2[nH]c3ccccc3c(=O)c21	-8.95%
CN(C=O)C(C(=O)Nc1cccc2c(OC(=O)C(N(C)C=O)(N(C)C=O)N(C)C=O)c(N=Nc3ccc(S(=O)(=O)Nc4nccs4)cc3)cc(N=Nc3ccc(S(=O)(=O)Nc4nccs4)cc3)c12)(N(C)C=O)N(C)C=O (tested in a mixture with another compound)	-6.5%
COc1ccc(C2S/C(=C\c3ccccc3)C(=O)N2NC(=O)Cc2ccccc2)cc1 (centres undefined)	-69.7%
CC(=O)OC1CCC2(C)C3C/C(=N\O)C4(C)C(C(C)OC(C)=O)CCC4C3CCC2(C)C1 (centres undefined)	91.8% (active)
Cc1cccc2c(N)c3cccc(C(=O)NCC[N+](C)(C)[O-])c3nc12	31%
OCCCCCCOc1ccc(-c2cc(-c3ccccn3)nc(-c3ccccn3)c2)cc1	64.9%
CCN(CC(=O)NC(=O)c1ccccc1)c1ccccc1	-34.5%
COc1ccc(OC)c(NC(=O)CCC/C(CC(=O)c2ccc(O)c(OC)c2)=N\Nc2ccc([N+](=O)[O-])cc2)c1	23.1%
COc1ccccc1N=Nc1c(C)nc(N)nc1-c1ccccc1	7.9%
CCOC(=O)CCC(NC(=O)C(N)c1ccc([N+](=O)[O-])cc1)C(=O)NC(CCC(=O)OCC)C(=O)OCC (centres undefined)	0.5%
Cc1c(C)n(COCCO)c2ncnc(N)c12	13.8%
CC1CN=C(N(Cc2ccc(F)cc2)C(=O)Nc2ccc(Cl)cc2)S1 (centres undefined)	1.6%
O=C1C=C2CCCCCCCCC(C1)C2 (centres undefined)	-18.8%
